High-throughput results deposited in PubChem by National Center for Advancing Translational Sciences (NCATS).
A selection: hits, their analogues and other compounds. The true share with any hit is near 3%.
Coupling enz: coupling enzyme interference in Giardia aldolase counter-screen. activity change, negative = inhibition, % at 58.2 µM, hits read low. coupling enzyme system counterscreen, AmpLite Red fluorescence. actives 0.67% (n = 290,000); in the data active means activity change below about -30%
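Final compound at 57.5 uM, incubated 10 min at RT with coupling enzyme reagent (glyceraldehyde-3-phosphate), then 20 min with substrate and AmpLite Red detection. Fluorescence read at 525/598 nm; tests interference with the coupling assay, not aldolase inhibition.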
Tau fluor counter: counter-screen for tau fibril formation inhibitors; tau K18 P301L Alexa594 fluorescence, heparin fibrillization; Potency, µM (series often up to 57.7 µM), for the others: top-dose activity change, negative = decrease; actives 0.93% (n = 280,000); further: potency means the concentration at half of the fitted maximal effect; nearly all actives have a fitted effect of over 55% in size
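Human tau K18 P301L (15 uM unlabeled, 0.24 uM Alexa 594-labeled) in 100 mM sodium acetate pH 7 with 20 uM heparin, 6 hr at 37 C. ThT 30 uM added, 1 hr ambient; Alexa 594 FP and total fluorescence read at 555/632 nm.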
KDM4E inh: blocks human JMJD2E demethylase activity | JMJD2E catalytic domain, FDH-coupled NADH fluorescence (FDH is formaldehyde dehydrogenase) | Potency, µM (titrated, usually from 57.1 µM), without a hit: at the top dose activity change, negative = inhibition, usual class: inhibitors | actives 1.6% (n = 230,000) | AID 2147; active means well fitted inhibition curve with a large enough effect, not every such curve was filed as active; inconclusive means small, poorly fitted or top-dose-only effect, or another doubt; inactive means no such curve, though single readings can be large or run the other way;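 further: potency means the concentration at half of the fitted maximal effect; 0% = wells with enzyme and -100% = buffer wells without enzyme; nearly all actives have a fitted effect of over 50% in size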
Target sequence (B2RXH2 1-337 limits assumed): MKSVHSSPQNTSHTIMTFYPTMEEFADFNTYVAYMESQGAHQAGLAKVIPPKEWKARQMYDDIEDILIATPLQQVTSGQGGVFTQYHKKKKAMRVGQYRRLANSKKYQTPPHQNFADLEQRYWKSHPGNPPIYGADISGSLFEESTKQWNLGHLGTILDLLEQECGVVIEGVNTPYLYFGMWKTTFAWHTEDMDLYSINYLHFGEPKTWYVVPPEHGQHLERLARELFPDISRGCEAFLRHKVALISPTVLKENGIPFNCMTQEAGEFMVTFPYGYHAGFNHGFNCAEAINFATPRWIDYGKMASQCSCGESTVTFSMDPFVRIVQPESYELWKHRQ
Tau fibril FP: tau fibrillization inhibition (FP); K18 P301L tau heparin fibrillization, Alexa594 FP, 6 h; actives 0.39% (n = 280,000); Potency, µM (doses to about 57.7 µM), for inactives: at the top dose activity, negative = inhibition, actives largely listed as inhibitors; P10636; AID 1468; further: potency means the concentration at half of the fitted maximal effect; nearly all actives have a fitted effect of over 55% in size
Target sequence (P10636 561-689 P618L limits assumed): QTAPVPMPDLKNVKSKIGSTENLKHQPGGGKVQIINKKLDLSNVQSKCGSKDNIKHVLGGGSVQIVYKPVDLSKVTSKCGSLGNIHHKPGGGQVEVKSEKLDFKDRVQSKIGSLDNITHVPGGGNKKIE
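Steps: dispense K18 P301L tau (15 uM plus 0.24 uM Alexa 594 tracer, final) in pH 7 sodium acetate; add compound; add heparin (20 uM final); incubate 6 hr, 37 C; add ThT (30 uM final); after 1 hr ambient, read FP.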
Tau fibril ThT: inhibitors of human tau fibril formation, thioflavin T binding; actives 2.1% (n = 270,000); recombinant tau K18 P301L, heparin-induced fibrillization, ThT fluorescence; Potency, µM (top dose mostly 57.4 µM), for the others: at the highest dose activity, negative = inhibition, usual class: inhibitors; P10636; further: potency means the concentration at half of the fitted maximal effect; nearly all actives have a fitted effect of over 55% in size
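ThT emission at 510 nm, taken 1 hr after adding 30 uM dye, quantifies aggregates formed when 20 uM heparin acts on human tau K18 P301L for 6 hr at 37 C.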
* marks the source's active call; other numbers are inactive results; ? = inconclusive; / = not tested or not shown; ! = not active in a repeat; [ ] = another dose, or the depositor's remark. Unless noted, the call rests on the fitted dose curve; in most records, active means well fitted curve in the direction sought with a large enough effect; inconclusive means small, poorly fitted or top-dose-only effect, or another doubt; inactive means no such curve, though single readings can be large; an effect the other way counts as inactive or inconclusive. Unless noted, on the % scale 0 is the no-effect control and ±100 the full control effect.

SMILES	Coupling enz	Tau fluor counter	KDM4E inh	Tau fibril FP	Tau fibril ThT
O=C(NCCc1c[nH]c2ccccc12)OCCSS(=O)(=O)O	15	-15%	?	?	14µM*
CC(C)(C)OC(=O)N1CCC(c2c(C(=O)N3CCN(c4ccccc4)CC3)cnn2-c2ccccc2)CC1	/	-1%	/	2%	-3%
Cc1ccc(C)c(NC(=O)CSc2nnc(-c3n[nH]c4ccccc34)o2)c1	2	-25%	?	?	-13%
CC[C@H](C)[C@H](NC(=O)[C@H](CC(=O)O)NC(=O)[C@H](CC(C)C)NC(=O)[C@H](NC(C)=O)C(c1ccccc1)c1ccccc1)C(=O)N[C@H](C(=O)N[C@@H](Cc1c[nH]c2ccccc12)C(=O)O)[C@@H](C)CC	4	/	/	/	/
Cc1cc(=O)n2[nH]c(=O)c(N=Nc3ccccc3)c2[nH]1	5	-13%	-6%	7%	14µM*
COc1ccc(C=C2c3ccccc3C(=O)c3ccccc32)cc1O	0	/	/	/	/
CN1CCc2c(sc(/N=C/c3ccco3)c2C(N)=O)C1	3	-11%	?	?	?
c1cc(CNc2ccc(N3CCOCC3)cc2)ccn1	-14	?	?	?	22µM*
CC(=O)Nc1ccc(NC(=O)Nc2ccc3c(c2)N(C)C(=O)CS3)cc1	6	-20%	-3%	3%	-14%
COc1ccc(S(=O)(=O)Nc2ccc3c(c2)CCCN3S(=O)(=O)c2ccc(C)cc2)cc1F	/	?	/	?	-2%
O=C(N/N=C\c1ccc(-c2ccccc2[N+](=O)[O-])o1)C1COc2cc3ccccc3cc2O1 (configuration not stated)	-6	?	-7%	?	11µM*
CCOC(=O)CSc1nnc(NC(=O)c2cc([N+](=O)[O-])cc([N+](=O)[O-])c2)s1	5	-16%	3%	0%	?
CCn1c(SCC(=O)c2ccc(O)c(O)c2)nnc1-c1ccccc1OC	1	-7%	22µM*	2%	-7%
COC(=O)C1=C(C(=O)OC)C(c2ccccc2O)c2sc(=O)[nH]c2S1 (configuration not stated)	-11	-20%	?	3%	25µM*
CCCCn1c(=O)[nH]c2nc3cc(N)ccc3nc2c1=O	-53*	-7%	-3%	-12%	3%
C/C(=N\NC(=O)CN(c1ccccc1)S(C)(=O)=O)c1ccccc1O	5	-11%	18µM*	-10%	2%
CCOC(=O)c1c(C)oc2c1c(C(c1ccncc1)N1CCOCC1)c(O)c1ccccc12 (configuration not stated)	-48*	?	?	2%	14µM*
COc1cc(NC(=O)CN(C)S(=O)(=O)c2ccc3[nH]c4c(c3c2)CCCC4)cc(OC)c1OC	/	?	/	14%	-7%
O=C(NCCn1cc(SCc2ccc(Cl)cc2)c2ccccc21)c1cccs1	/	8.9µM*[quencher]	/	-19%	?
Cc1ccc(NS(=O)(=O)c2ccc(OCC(=O)Nc3cccc([N+](=O)[O-])c3)c(C)c2)cc1	1	14µM*[quencher]	-7%	-7%	-4%
CCOC(=O)c1cc(-c2ccc(F)cc2)n(CCC(=O)Nc2nc3cc(C)c(C)cc3s2)c1C	/	-17%	/	-18%	-6%
CCOc1ccc(N(CC)C(=O)c2cc3c(s2)-c2ccc(Cl)cc2SC3)cc1	/	-17%	/	-6%	-14%
CCOc1ccc2nc3cc(N)ccc3c(N)c2c1	-26	13µM*[quencher]	?	?	7.1µM*
CCN(CC)c1ccc(/C=N/NC(=O)c2ccco2)c(O)c1	-3	?	14µM*	13%	?
Cc1ccc(NC2=CC(=O)C(=O)c3ccccc32)cc1	-56*	?	14µM*	?	25µM*
SMILES	Coupling enz	Tau fluor counter	KDM4E inh	Tau fibril FP	Tau fibril ThT
CCOC(=O)c1ccn(-c2nc(-c3cccc(OC)c3)cc(C(F)(F)F)n2)n1	/	-28%	/	14%	?
CCOc1ccccc1CNC(=O)c1ccc(CS(=O)Cc2cccc(Cl)c2)o1 (configuration not stated)	/	-4%	/	14%	-16%
N/C(=N\OC(=O)c1ccc(Cl)c(Cl)c1)c1ccccn1	5	3%	3%	0%	?
CC(C)(C)CC(C)(C)NC(=S)Nc1ccc2nc(-c3ccccn3)c(-c3ccccn3)nc2c1	-56*	?	?	4%	?
CCOC(=O)C1=C(O)/C(=C/c2ccc(-c3ccccc3C(=O)O)o2)SC1=Nc1ccc(C)cc1	/	-6%	-5%	2%	-13%
Brc1ccc(C2Nc3cccc4cccc(c34)N2)o1	-26	?	3.2µM*	?	?
Cc1cc(C)c(S(=O)(=O)Nc2cccc3cccnc23)c(C)c1	-16	/	/	/	/
O=C(/C=C/c1ccc(F)cc1)c1ccc(N2CCOCC2)cc1	-3	-20%	-12%	-12%	?
Cc1cc(C)n2nc(N)c(N=Nc3ccc4c(c3)OCO4)c2n1	0	8%	3%	4%	7%
O=C(CCS(=O)(=O)c1nc(-c2ccc3c(c2)OCO3)cc(C(F)(F)F)n1)Nc1ccccc1C(F)(F)F	/	-13%	/	-4%	-11%
CC(=O)N(C)C1=C(O)c2ccccc2C(=O)C1=O	/	-21%	-9%	?	28µM*
CCOP(=O)(OCC)/C(C#N)=C/c1ccc([N+](=O)[O-])cc1	-1	-5%	8.9µM*	3%	-17%
Cc1ccccc1NC(=O)CSc1nc2ccc(NC(=O)c3ccccc3)cc2s1	/	?	/	?	4%
Cc1ccc2nc(SCC(=O)Nc3ccc(F)cc3F)[nH]c2c1	-3	-28%	-8%	-15%	-12%
COc1ccc(N(Cc2nnc3n2CCCCC3)C(=O)Nc2cccc(C)c2)cc1Cl	/	2%	/	1%	4%
COC(=O)CCC(=O)OC1(C)C(=O)C2=CN(CCN3CCOCC3)C(c3ccc(OC)cc3)=CC2=C(Br)C1=O (configuration not stated)	-37*!	-2%[11.6 µM]	?	?	7.1µM*!
Cc1[nH]n(-c2ncc(-c3ccccc3)s2)c(=O)c1C(c1ccc(Br)cc1)C(C#N)C#N (configuration not stated)	7	?	-2%	35µM*	8.9µM*
COc1ccc(N=Nc2ccc(O)c3ncccc23)cc1	-3	-26%	?	?	1.4µM*
COc1nc(Nc2ccc(O)cc2)nc(OC(C(F)(F)F)C(F)(F)F)n1	-2	?	-6%	7%	4%
O=[N+]([O-])c1ccc(/C([O-])=C(/C(=S)Nc2ccccc2F)[n+]2ccccc2)cc1	-1	-22%	-3%	2%	?
CC(C)CC(=O)Nc1nnc(S(=O)(=O)N2CCCCCC2)s1	/	-3%	/	-2%	2.8µM*
COC(=O)c1sc2cccc(F)c2c1S(=O)(=O)N1CCN(c2cccc(C)c2)C(C)C1 (configuration not stated)	/	-26%	/	-7%	-6%
Cc1nn(CCC(=O)NCc2cccc(Br)c2)c(=O)c2nn(-c3ccccc3)c(C)c12	/	5%	/	-9%	12%
CC1(C)CC(=O)C(CC2C(=O)CC(C)(C)CC2=O)C(=O)C1	-5	?	0%	?	10µM*
